Rab9 promoter act: qHTS Assay for Rab9 Promoter Activators; Huh7 Rab9 promoter-luciferase reporter, luminescence, 24 h; Potency, µM (series often up to 9.22 µM), without a hit: at the top dose activation, negative = inhibition, actives largely listed as activators; actives 2.8% (n = 320,000); AID 485297, 2010; further: % of control where 0% means no effect; nearly all actives have a fitted effect of over 60% in size
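Luminescence read-out: Huh7 cells stably expressing Rab9-luciferase, treated 24 h with compound at 37 °C, then lysed with luciferase reagent for 10 min at ambient before reading.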
Luc counter: Counterscreen for Luciferase (Kinase-Glo TM) Inhibition; Luciferin 4-monooxygenase (Photuris pensylvanica), Q27757; Kinase-Glo luciferase, ATP luminescence, 8 min; Potency, µM (highest dose often 38.3 µM), for inactives: at the top dose activity change, negative = inhibition, most hits filed as inhibitors; actives 0.28% (n = 200,000); AID 1379, 2008; further: on the % scale 0 is the no-effect control and ±100 the full control effect; nearly all actives have a fitted effect of over 60% in size
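Luminescence was the read-out, taken after 8-minute incubation at ambient temperature. Luciferase turned over luciferin with 10 uM ATP in imidazole pH 7.2 buffer containing KCl, MgCl2, Tween 20 and BSA.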
NPC1 promoter act: qHTS Assay for NPC1 Promoter Activators | Huh7 NPC1 promoter luciferase reporter, 24 h | actives 2.4% (n = 320,000) | Potency, µM (series often up to 9.22 µM), without a hit: top-dose activation, hits mostly activators; further: % of control where 0% means no effect; nearly all actives have a fitted effect of over 60% in size
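Luminescence from an NPC1 promoter-driven luciferase reporter in stably transfected Huh7 cells was measured after 24 h compound treatment at 37 °C, followed by 10 min ambient incubation with luciferase detection reagent.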
SMN2 splice up: qHTS Assay for Enhancers of SMN2 Splice Variant Expression; HEK293 SMN2-luciferase splicing reporter, luminescence, 30-36 h; actives 2.8% (n = 210,000); Potency, µM (top dose mostly 46.1 µM), inactives show top-dose activity change, positive = activation, hits mostly activators; further: % of control where 0% means no effect; nearly all actives have a fitted effect of over 55% in size
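HEK293 cells carry an SMN2 […]–luciferase reporter in which exon 7 inclusion puts luciferase in frame. Cells were plated 10-12 h before compound addition, then incubated 30-36 h at 37C. ONE-Glo luminescence was read; sodium butyrate at 4.5 mM final served as control.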
FLuc modulator: qHTS profiling assay for firefly luciferase inhibitor/activator using purifed enzyme and Km concentrations of substrates (counterscreen for miR-21 project); Luciferin 4-monooxygenase (Photinus pyralis), P08659; purified FLuc, Km substrates, luminescence inhibition; Potency, µM (series often up to 57.5 µM), for inactives: at the top dose activity change, negative = inhibition, actives largely listed as inhibitors; actives 6.9% (n = 360,000);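 further: plate controls were vehicle for no effect and reference inhibitor for full effect; nearly all actives have a fitted effect of over 55% in size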
Target sequence (P08659 whole entry, looked up): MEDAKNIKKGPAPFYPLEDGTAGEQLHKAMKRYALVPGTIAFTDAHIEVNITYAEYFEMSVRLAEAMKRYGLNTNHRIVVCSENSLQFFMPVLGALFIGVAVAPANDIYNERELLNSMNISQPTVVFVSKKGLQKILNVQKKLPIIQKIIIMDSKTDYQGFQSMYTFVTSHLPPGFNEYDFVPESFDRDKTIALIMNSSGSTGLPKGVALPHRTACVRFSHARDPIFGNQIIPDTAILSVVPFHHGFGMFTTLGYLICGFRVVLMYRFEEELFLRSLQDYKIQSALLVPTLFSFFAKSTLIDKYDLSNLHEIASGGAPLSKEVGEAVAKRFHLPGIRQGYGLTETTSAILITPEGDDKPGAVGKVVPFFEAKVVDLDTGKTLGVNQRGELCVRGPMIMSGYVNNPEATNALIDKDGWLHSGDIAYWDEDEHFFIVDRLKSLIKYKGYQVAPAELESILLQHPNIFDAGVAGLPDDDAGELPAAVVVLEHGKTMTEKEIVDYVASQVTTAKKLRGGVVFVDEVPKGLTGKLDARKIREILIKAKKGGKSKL
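Purified P. pyralis luciferase (10nM final) with 10uM D-luciferin and 10uM ATP (Km levels) in 50mM Tris acetate pH 7.5, 10mM Mg acetate, 0.01% Tween-20, 0.05% BSA; qHTS 6-point titration, ~60 µM downward; luminescence read.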
ELG1 genotox: qHTS screen for small molecules that induce genotoxicity in human embryonic kidney (HEK293T) cells expressing luciferase-tagged ELG1. Potency, µM (titrated, usually from 46 µM), for inactives: at the highest dose activity change, positive = activation, most hits filed as activators. actives 1.3% (n = 330,000). HEK293T ELG1-luciferase reporter, luminescence, 16 h; further: % of control where 0% means no effect; nearly all actives have a fitted effect of over 60% in size
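Genotoxicity was scored as increased ELG1-luciferase reporter signal, measured by ONE-Glo luminescence (30 min, room temperature). Compound or vehicle exposure of the HEK293T reporter cells lasted 16 hr at 37°C.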
* = called active by the depositor; ? = inconclusive; . = no result shown; [ ] = another dose, or the depositor's remark. The list is not random: actives were taken first. Their share in the collection is about 7.5%. The call rests on the fitted dose curve; in most records, active means well fitted curve in the direction sought with a large enough effect; inconclusive means small, poorly fitted or top-dose-only effect, or another doubt; inactive means no such curve, though single readings can be large; an effect the other way counts as inactive or inconclusive. Potency means the concentration at half of the fitted maximal effect.

SMILES	Rab9 promoter act	Luc counter	NPC1 promoter act	SMN2 splice up	FLuc modulator	ELG1 genotox
O=C(N/N=C/c1ccco1)c1cc(-c2cccc3ccccc23)n[nH]1	-3%	-3%	23%	-15%	17µM*	9%
O=C(CCc1ccccc1)NNC(=S)NC(=O)c1ccc(Cl)cc1	0%	-1%	4%	-39%	0%	0%
CCOC(=O)Cn1c(=O)oc2cc(S(=O)(=O)N3CCC(C(=O)OCC)CC3)ccc21	.	.	.	-1%	-1%	.
C/C(CCC(C)C)=N\Nc1cc(C)c2ccccc2n1	4%	-2%	-9%	2%	12µM*	-1%
CC(C)C(NC(=O)c1ccc(C(C)(C)C)cc1)C(=O)OCC(=O)NC(=O)Cc1ccccc1 (stereo not drawn)	-4%	0%	1%	17%	21µM*	0%
COc1cc(/C=N\NC(=O)c2ccc(-c3ccccc3)cc2)cc(OC)c1O	21%	.	4%	.	9.5µM*	4%
CCOCC(=O)Nc1cc(C(=O)NCCc2ccccc2)ccc1Cl	2µM*	0%	1µM*	.	-15%	?
CCc1cccc(NC(=O)C(c2ccccc2)N2Cc3ccccc3C2=O)c1 (stereo not drawn)	.	.	.	.	-10%	.
O=S(=O)(Nc1ccc(-c2nc3cccnc3s2)cc1)c1ccc(Cl)s1	?	3%	?	13µM*	19µM*	8.2µM*
O=C(N/N=C\C=C\c1ccc2c(c1)OCO2)c1ccc(F)cc1	2%	1%	9%	-13%	?	-4%
Cc1ccccc1OCc1ccc(C(=O)N2CC(C)OC(C)C2)o1 (stereo not drawn)	3%	.	5%	.	0%	-3%
N#CCCCSc1nnnn1-c1cc(C(F)(F)F)cc(C(F)(F)F)c1	.	0%	.	5%	.	.
COC(=O)c1ccc(O)cc1	-2%	0%[39.9 µM]	-4%	.	9%	-6%
CC(C)c1csc(CN2CCN(Cc3ccc(F)cc3)C(CCO)C2)n1 (stereo not drawn)	-16%	2%	1%	.	0%	-6%
COCCn1c(C)c(C)c2c(NCCc3ccccc3)ncnc21	0.5µM*	.	0.35µM*	.	0.85µM*	?
CCC12CN3CC(C)(CN(C1)C3c1ccc(O)cc1O)C2=O (stereo not drawn)	.	.	.	-7%	2%	.
COc1ccc(CCN(Cc2cc3cc(C)cc(C)c3nc2Cl)C(=O)C2CC2)cc1	-10%	6%	-3%	-36%	0%	-1%
Cc1ccc(-c2cc(N)n(-c3ccc(C)cc3)n2)cc1	3.5µM*	-5%	2.5µM*	?	13µM*	?
CC(NC(=O)CCCc1ccccc1)c1ccncc1 (stereo not drawn)	-2%	.	-3%	.	5%	-6%
COc1cc2oc(-c3ccc(O)cc3)cc(=O)c2c(OC)c1O	1%	.	-2%	.	24µM*	16µM*
Cc1ccc2cc(NC(=O)c3cccc(F)c3)ccc2n1	0.56µM*	.	0.63µM*	.	2.7µM*	2.6µM*
Cc1c[nH]c(=O)n(CCCN2CCN(c3ccccc3OCC(F)(F)F)CC2)c1=O	.	3%	.	.	.	.
CCOc1ccc2nc(N3C(=O)/C(=C/c4ccc(Cl)cc4)NC3=S)sc2c1	3%	0%	13%	6%	9.5µM*	0%
O=C(NCc1ccccn1)c1cc(-c2ccccc2)nc2ccccc12	1%	-3%	-2%	-5%	17µM*	-2%
CN(C)c1ccc(C(=O)c2ccc(O)cc2O)cc1	21%	-3%	?	?	11µM*	?
SMILES	Rab9 promoter act	Luc counter	NPC1 promoter act	SMN2 splice up	FLuc modulator	ELG1 genotox
CCOC(=O)c1cc(-c2ccccc2)sc1NC(=O)C(C)(C)C	-6%	-1%	0%	-25%	0%	3%
Cc1cc(C)nc(Nc2ccccc2Br)n1	0%	0%	2%	-1%	-14%	5%
CC(C)c1ccc(NC(=S)NNC(=O)c2cccnc2)cc1	15%	2%	-3%	-16%	11µM*	9%
CN1CCN(C(CNC(=O)c2ccc(F)cc2)c2ccc3c(c2)OCO3)CC1 (stereo not drawn)	.	.	.	.	0%	.
O=C(N/N=C/c1ccc[nH]1)c1cc(-c2ccc(Cl)cc2)nc2ccccc12	-4%	-1%	-11%	-33%	12µM*	-12%
COc1ccc2nc(NC(=O)C3=NN(c4ccccc4)C(=O)CC3)sc2c1	1%	0%	-4%	7%	?	1%
CC1CCCN(CCCOc2ccccc2-c2ccccc2)C1 (stereo not drawn)	-2%	3%	-4%	-20%	-1%	-12%
Cc1c(Cl)cccc1NC(=O)CCS(=O)(=O)c1ccc(Br)s1	.	.	.	0%	1%	.
CCNC(=O)C(=O)Nc1cc2c3c(c1)CCN3C(=O)CC2	-1%	.	-3%	.	2%	?
CC(=O)N1c2ccc(S(=O)(=O)N3CCCCCC3)cc2CC1C(=O)NCc1ccccc1 (stereo not drawn)	.	.	.	.	-6%	.
Cc1ccc(NC(=O)CSc2nnc3[nH]c(=O)cc(-c4ccccc4)n23)cc1Cl	.	.	.	.	0.67µM*	.
O=C(CSc1n[nH]c(-c2ccccc2)n1)NCCc1ccccc1	.	.	.	.	-16%	.
O=C(N/N=C/c1cccc2ccccc12)c1cccc(F)c1	28%	.	26%	.	21µM*	24%
CC(/C=N/Nc1nc(C)cc(C)n1)=C\c1ccc(C(C)C)cc1	8%	-4%	-4%	-6%	19µM*	2%
COc1cc(SC)ccc1C(=O)Nc1ccc2ncccc2c1	0.45µM*	.	1.3µM*	.	0.76µM*	?
CCOC(=O)c1cnn(-c2nc(-c3ccccc3)cs2)c1C(F)(F)F	-3%	4%	-5%	-10%	?	0%

From PubChem BioAssay
